Data on 18 molecules can be found in PubChem BioAssay (NCATS).

A short description of assay [1]: qHTS to identify inhibitors of the type 1 interferon - major histocompatibility complex class I in skeletal muscle: primary screen against the NCATS Mechanism Interrogation Plate v5.0 (MIPE) Libary (AID 1347411).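 Further: plate controls were vehicle for no effect and reference inhibitor for full effect; nearly all actives have a fitted effect of over 65% in size.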 An outline of the steps: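 IFN-beta-driven (4 ng/ml) HLA-B-HiBit expression in CRISPR-tagged C25cl48 myoblasts; compounds 11-pt, 1:3, max 46 uM, 24 hr exposure; lytic NanoLuc complementation luminescence.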
In general terms: qHTS replaces the single test concentration by a dilution series.

Assay [2] can be described thus: Primary qHTS for inhibitors of nuclear receptor binding SET domain protein 2 (NSD2) in an isogenic RCH-ACV NSD2 p.E1099K mutant (9B) (AID 1645876). Further: nearly all actives have a fitted effect of over 70% in size. Further: potency means the concentration at half of the fitted maximal effect. On activity change, negative = viability loss: on the % scale 0 is the no-effect control and ±100 the full control effect.
Assay [3] is described as follows: Primary qHTS for inhibitors of nuclear receptor binding SET domain protein 2 (NSD2) in an RCH-ACV wild type WT cells (2C) (AID 1645877). Further: nearly all actives have a fitted effect of over 70% in size. Further: potency means the concentration at half of the fitted maximal effect. On activity change, negative = cell killing: on the % scale 0 is the no-effect control and ±100 the full control effect.
For assay [4], the target named is Glutathione peroxidase 1 (Homo sapiens) (UniProt P07203). As to the kind of experiment: Primary qHTS Assay for Inhibitors of Recombinant Selenoprotein Glutathione Peroxidase 1 (GPX1) (AID 1845191). Further: nearly all actives have a fitted effect of over 65% in size. A digest of the protocol:
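GR-coupled readout: NADPH consumption tracked by fluorescence, ex 340/em 450 nm, at t=0 and after 15 min at RT. Final mix 10 nM GPX1, 1 mM GSH, 0.5 mM CHP, 0.5 mM NADPH, 100 nM GR, 0.01% BSA, following 30 min enzyme–compound preincubation.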

The target of assay [5] is Phospholipid hydroperoxide glutathione peroxidase GPX4 (Homo sapiens) (UniProt P36969). The experiment in a line: Primary qHTS Assay for Inhibitors of Recombinant Selenoprotein Glutathione Peroxidase 4 (GPX4) (AID 1845192). Further: nearly all actives have a fitted effect of over 65% in size. On activity change, negative = inhibition: series mostly up to about 50 µM; on the % scale 0 is the no-effect control and ±100 the full control effect. The note with it: outcome: dose series up to 50 µM unless noted. An outline of the steps: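 Steps: GPX4 plus compound, 30 min RT; add GR/GSH/NADPH master mix; start with cumene hydroperoxide; read 340/450 nm fluorescence at 0 and 15 min. Finals were 200 nM GPX4, 1 mM GSH, 0.5 mM CHP, 0.5 mM NADPH, 100 nM GR.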
Chain of Phospholipid hydroperoxide glutathione peroxidase GPX4 (Homo sapiens) (P36969 whole entry, looked up): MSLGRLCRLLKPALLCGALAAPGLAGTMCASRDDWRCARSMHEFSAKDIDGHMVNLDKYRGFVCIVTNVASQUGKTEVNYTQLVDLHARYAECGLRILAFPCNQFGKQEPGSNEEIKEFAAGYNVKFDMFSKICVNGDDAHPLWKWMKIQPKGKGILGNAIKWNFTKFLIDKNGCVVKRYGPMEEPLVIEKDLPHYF

The nature of assay [6]: qHTS drug screen for cell cycle checkpoint inhibitors in PARPi-resistant BRCA-mutant ovarian cancer cell lines. (AID 1963452; calls by dose curve; further: potency means the concentration at half of the fitted maximal effect). The note with it: PEO1/OlaR viability, CellTiter-Glo luminescence, 96 h; for Z-AUC: stronger effect = lower value. An outline of the steps:
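PEO1, PEO4 and PEO1/OlaR ovarian cancer cells, 600 per well, exposed 96 h at 37C to a dilution series. Viability read by CellTiter-Glo luminescence, normalized to DMSO and empty wells; activity summarized as Z-AUC.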

The mark [7] stands for this setting: measured here: PEO1 parental Z-AUC.

Results filed as inconclusive are left out. Activity calls are given as the source filed them. Unless noted, the call rests on the fitted dose curve; in most records, active means well fitted curve in the direction sought with a large enough effect; inconclusive means small, poorly fitted or top-dose-only effect, or another doubt; inactive means no such curve, though single readings can be large; an effect the other way counts as inactive or inconclusive.

Chain of Glutathione peroxidase 1 (Homo sapiens) (P07203 whole entry, looked up): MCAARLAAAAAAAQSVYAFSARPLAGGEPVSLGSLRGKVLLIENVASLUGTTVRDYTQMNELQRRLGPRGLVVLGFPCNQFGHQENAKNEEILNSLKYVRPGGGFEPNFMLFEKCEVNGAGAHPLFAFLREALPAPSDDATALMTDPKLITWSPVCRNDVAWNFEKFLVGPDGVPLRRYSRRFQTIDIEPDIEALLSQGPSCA

`OC[C@H]1O[C@@H](S[C@@H]2O[C@H](CO)[C@H](O)[C@H](n3cc(-c4cccc(F)c4)nn3)[C@H]2O)[C@H](O)[C@@H](n2cc(-c3cccc(F)c3)nn2)[C@H]1O`: the Potency entry in assay [1], in assay [2], in assay [3], in assay [4] and in assay [5] was “inactive” each time. Also, the Z-AUC in assay [6] was -0.122 (inactive); in assay [6] (setting [7]) it was 0.00215; in assay [6] (measured here: PEO4 Z-AUC), 0.252.

On to `O=C([O-])C[O-].[Pt+2]`, for which the Potency entry in assay [1], in assay [2], in assay [3], in assay [4] and in assay [5] was “inactive” each time. Also, the figures for the Z-AUC in assay [6], in assay [6] (setting [7]) and in assay [6] (measured here: PEO4 Z-AUC) were 1.62 (inactive), 1.67 and 1.5, respectively.

As for `Cn1c(-c2ccccc2C(F)(F)F)nnc1C12CCC(c3noc(C4CC(F)(F)C4)n3)(CC1)CC2`, the Potency result in assay [1], in assay [2], in assay [3], in assay [4] and in assay [5] was “inactive” throughout. For the same molecule, the Z-AUC is 1.42 (inactive) in assay [6], 1.05 in assay [6] (setting [7]) and 1.41 in assay [6] (measured here: PEO4 Z-AUC).

With `N=C1CCCN1Cc1[nH]c(=O)[nH]c(=O)c1Cl`, the Potency result in assay [1], in assay [2], in assay [3], in assay [4] and in assay [5] was “inactive” throughout. In addition, the Z-AUC is -0.424 (inactive) in assay [6], 0.0295 in assay [6] (setting [7]) and -0.23 in assay [6] (measured here: PEO4 Z-AUC).

In the case of `CC1(N)CCN(c2cccnc2NC(=O)c2nc(-c3ncccc3C(F)(F)F)cnc2N)CC1`, the Potency result in assay [1], in assay [4] and in assay [5] was “inactive” each time. Also, the Potency was 16600 nM (active) in assay [2] and 20900 nM (active) in assay [3]. Besides, the Z-AUC in assay [6] was 0.421 (inactive); in assay [6] (setting [7]), -0.000608; in assay [6] (measured here: PEO4 Z-AUC) it was 0.765.

With `CCOc1ccc(Cc2cc([C@@H]3O[C@H](CO)[C@@H](O)[C@H](O)[C@H]3O)ccc2Cl)cc1`, the Potency entry in assay [1], in assay [2], in assay [3], in assay [4] and in assay [5] was “inactive” each time. The results for the Z-AUC in assay [6], in assay [6] (setting [7]) and in assay [6] (measured here: PEO4 Z-AUC) were 1.26 (inactive), 1.31 and 1.52, respectively.

As to `CC(C)NCCCn1c(Sc2cc(Cl)cc(Cl)c2)nc2c(N)ncnc21`, the Potency entry in assay [1], in assay [4] and in assay [5] was “inactive” each time. The Potency in assay [2] is 20900 nM (active); in assay [3], 18600 nM (active). The Z-AUC in assay [6] is -1.23 (inactive); in assay [6] (setting [7]), -0.363; in assay [6] (measured here: PEO4 Z-AUC) it was 0.533.

Regarding `COCCNc1cc(NC(=O)N2CCCc3cc(CN4CCN(C)CC4=O)c(C=O)nc32)ncc1C#N`, the activity change, negative = inhibition in assay [1] is -1.84% [at 8.44 µM] (inactive). Besides, the activity change, negative = viability loss in assay [2] was 3.8% [at 9.23 µM] (inactive). The activity change, negative = cell killing in assay [3] was 2.96% [at 9.23 µM] (inactive). The outcome in assay [4] was “inactive [at 9.52 µM]”; in assay [5], “inactive [at 9.73 µM]”. Besides, the Z-AUC was 0.715 (inactive) in assay [6], 0.498 in assay [6] (setting [7]) and 0.787 in assay [6] (measured here: PEO4 Z-AUC).

`O=C1OC2(CCC(C(=O)Nc3ccn(-c4ccccc4F)n3)CC2)c2cnccc21` (centres undefined): the Potency result in assay [1], in assay [2], in assay [3], in assay [4] and in assay [5] was “inactive” in each case. For the same molecule, the Z-AUC in assay [6] is 0.0773 (inactive); in assay [6] (setting [7]), 0.881; in assay [6] (measured here: PEO4 Z-AUC), 0.97.

For `CC(C)(O)[C@H]1CC[C@@](C)([C@H]2[C@@H](O)C[C@@]3(C)[C@@H]4C[C@H](O[C@@H]5O[C@H](CO)[C@@H](O)[C@H](O)[C@H]5O)[C@H]5C(C)(C)[C@@H](O[C@@H]6OC[C@@H](O)[C@H](O)[C@H]6O)CC[C@@]56C[C@@]46CC[C@]23C)O1`, the Potency result in assay [1], in assay [2], in assay [3], in assay [4] and in assay [5] was “inactive” each time. In addition, the Z-AUC is -0.0384 (inactive) in assay [6], 1.82 in assay [6] (setting [7]) and 1.68 in assay [6] (measured here: PEO4 Z-AUC).

With `CNCCCOc1cc(F)c(-c2c(Cl)nc3ncnn3c2N[C@@H](C)C(F)(F)F)c(F)c1`, the Potency result in assay [1], in assay [4] and in assay [5] was “inactive” in each case. The values for the Potency in assay [2], in assay [3] and in assay [6] were 66.1 nM (active), 46.8 nM (active) and 155 nM (active), respectively. For the same molecule, the figures for the Z-AUC in assay [6] (setting [7]) and in assay [6] (measured here: PEO4 Z-AUC) were -1.35 and -1.7, respectively.

For the molecule `CNCCn1c(=O)c2cc(OC)c(OC)cc2c2cnc3cc4c(cc3c21)OCO4`, the activity change, negative = inhibition in assay [1] was -8.45% [at 8.44 µM] (inactive). For the same molecule, the Potency in assay [2] is 9.6 nM (active); in assay [3], 6 nM (active); in assay [6] it was 7.1 nM (active). In addition, the outcome is “inactive [at 9.52 µM]” in assay [4] and “inactive [at 9.73 µM]” in assay [5]. The Z-AUC was -3.24 in assay [6] (setting [7]) and -2.15 in assay [6] (measured here: PEO4 Z-AUC).

On to `CSC[C@H]1CN(Cc2c[nH]c3c(N)ncnc23)C[C@@H]1O`, for which the Potency entry in assay [1], in assay [2], in assay [3], in assay [4] and in assay [5] was “inactive” each time. For the same molecule, the Z-AUC in assay [6] is 1.09 (inactive); in assay [6] (setting [7]) it was 0.706; in assay [6] (measured here: PEO4 Z-AUC), 1.05.

For `CC(C)n1c(=O)cc(N[C@@H](C)c2ccccc2)[nH]c1=O`, the Potency result in assay [1], in assay [2], in assay [3], in assay [4] and in assay [5] was “inactive” throughout. The Z-AUC in assay [6] was -0.0266 (inactive); in assay [6] (setting [7]), 0.859; in assay [6] (measured here: PEO4 Z-AUC), 1.05.

Turning to `CN(C)CCNC(=O)NC[C@H]1CC[C@@H]2[C@H](O1)c1cc(C(F)(F)F)ccc1N[C@H]2c1ccccc1`, the Potency entry in assay [1], in assay [4] and in assay [5] was “inactive” each time. The Potency was 263 nM (active) in assay [2] and 417 nM (active) in assay [3]. The Z-AUC in assay [6] is -0.264 (inactive); in assay [6] (setting [7]) it was -0.891; in assay [6] (measured here: PEO4 Z-AUC) it was -1.1.

For `CC1=NN(c2ccc(C(=O)O)cc2)C(=O)/C1=C/c1ccc(-c2cc(C)c(C)cc2[N+](=O)[O-])o1`, the Potency result in assay [1], in assay [2], in assay [3], in assay [4] and in assay [5] was “inactive” each time. Also, the Z-AUC in assay [6] was 0.0308 (inactive); in assay [6] (setting [7]) it was 0.127; in assay [6] (measured here: PEO4 Z-AUC), -0.0936.

For `N#Cc1ccc(N(Cc2ccc(Br)cc2)n2cnnc2)cc1`, the Potency result in assay [1], in assay [2], in assay [3], in assay [4] and in assay [5] was “inactive” throughout. The Z-AUC in assay [6] was -0.397 (inactive); in assay [6] (setting [7]) it was -0.74; in assay [6] (measured here: PEO4 Z-AUC) it was -0.908.

`COc1ccc(Cl)cc1-c1cc(=O)[nH]c(=S)n1CC(N)=O`: the Potency entry in assay [1], in assay [2], in assay [3], in assay [4] and in assay [5] was “inactive” each time. Besides, the Z-AUC in assay [6] was 0.0644 (inactive); in assay [6] (setting [7]) it was 0.00773; in assay [6] (measured here: PEO4 Z-AUC), 0.346.
